Assay outcomes as filed in PubChem.
CDC25B CDK2 inh: human CDC25B-CDK2/CyclinA binding inhibition. P30305+P24941. HTRF CDC25B-CDK2/CyclinA binding, anti-His/anti-Flag; stronger effect = higher value. 94,000 compounds, 0.72% hits. z-score (test concentration not listed). AID 1259370; in the data active = z-score above about 3.2
HIV TAR-Tat: HIV-1 TAR-Tat binding disruption; HIV-1 TAR RNA, Tat peptide displacement FRET; stronger effect = higher value; z-score (test concentration not listed); 100,000 compounds, 0.6% hits; AID 1259389; active = z-score of 3 or more in at least 2 runs
A number is an active result; - = inactive; . = no result given; + = active, no number. The list is not random: actives were taken first. Their share in the collection is about 0.86%.

SMILES	CDC25B CDK2 inh	HIV TAR-Tat
CCNC(=O)c1cn2c3c(ccc(Cl)c3c1=O)OC(C)C2 (configuration not stated)	.	-
CCSc1nc2ccc(NC(=O)c3sc4nc(-c5ccncc5)ccc4c3N)cc2s1	-	-
COc1ccc(Cl)cc1NC(=O)Cn1nc2c(cc1=O)CCC2	-	-
O=C(NC1CCCC1)C1=Cc2sc3c(c2CS1)CCCC3	.	-
CCCCC(=O)Nc1ccc2nc(NS(C)(=O)=O)sc2c1	.	-
COc1ccc(CNc2cc(C)nc3c(-c4ccc(OC)c(OC)c4)c(C)nn23)cc1	-	-
COc1ccc(OC)c(C2CC(=O)N3CN(C4CCCCC4)CSC3=C2C#N)c1 (configuration not stated)	5.35	-
O=c1cc(-c2ccccc2)[nH]c(=S)[nH]1	-	.
C=CCN1/C(=C/c2cccc[n+]2C)Sc2ccccc21	-	6.74
CCCNc1sc(S(C)(=O)=O)nc1S(=O)(=O)c1ccc(C)cc1	-	-
COc1ccc(Nc2nc(N)c3ccccc3n2)cc1	-	-
CC(C)Oc1ccc(-c2nc3ncccn3c2NC2CCCCC2)cc1	.	-
CCOC(=O)CSc1nnc(-c2ccccc2)c(=O)[nH]1	-	-
O=C(Cc1ccccc1)N(c1ccc2oc(=O)sc2c1)S(=O)(=O)c1ccccc1	-	-
CCOC(=O)c1cc(CO)cc(C(=O)OCC)c1	-	.
COc1ccc(S(=O)(=O)N(C(=O)c2ccco2)c2cc3sc(=O)oc3c3ccccc23)cc1	16.4	-
Cc1nc(N2CCOCC2)c2c(C(=O)N3CCCc4ccccc43)c(C)oc2n1	.	-
Cc1ccc(C2N(Cc3ccccc3)CCN2Cc2ccccc2)o1	-	.
O=C(Nc1nccs1)c1cc2ccc3cccnc3c2[nH]1	.	-
COc1cccc(C2CC(=O)N3CN(c4ccc(Br)cc4)CSC3=C2C#N)c1OC (configuration not stated)	5.94	-
CCOC(=O)C1=C(C(=O)OCC)SC(=C2C(=S)C(C)(C)Nc3cc(C)ccc32)S1	17	-
O=C(O)c1cccn1Cc1ccc(Cl)cc1	-	.
Cc1ccc2oc(C(=O)Nc3sc4c(c3C(=O)NCc3ccco3)CCC4)cc(=O)c2c1	-	-
CCOC(=O)N1CCC(Nc2c(NC(C)CC)c(=O)c2=O)CC1 (configuration not stated)	-	-
CC(O)(c1ccc(Cl)cc1)C(CN1CCCCC1)c1ccccc1 (configuration not stated)	-	-
SMILES	CDC25B CDK2 inh	HIV TAR-Tat
COc1cc(C2CC(=O)N3CN(C4CCCCC4)CSC3=C2C#N)ccc1O (configuration not stated)	3.8	-
CCSCCOC(=O)C1=C(C)NC2=C(C(=O)CCC2)C1c1ccc(C)o1 (configuration not stated)	.	-
CCc1cccc(NS(=O)(=O)c2ccc(-c3n[nH]c(C)c3C)s2)c1	.	-
CCc1ccc2nc(Nc3ncc4c(n3)CC(c3ccco3)CC4=O)nc(C)c2c1 (configuration not stated)	-	31.6
O=C(CSCc1ccc(F)cc1)Nc1noc2ccccc12	.	-
CCOc1ccc(C(=O)Nc2ccc3c(c2)C(=O)c2ccccc2C3=O)cc1	-	.
CC(O)c1nc2ccc(-c3ccc4nc(C(C)O)[nH]c4c3)cc2[nH]1 (configuration not stated)	6.85	-
Brc1cccc(C2Nc3cccc4cccc(c34)N2)c1	-	-
c1ccc2c(c1)c1ccccc1c1[nH]cnc21	-	.
Cn1c(-n2cccc2)c(-c2c(-c3cccc(Cl)c3)[nH]c3c2c(=O)[nH]c(=O)n3C)c(=O)[nH]c1=O	-	-
CC(C)CNc1cc(N2CCN(C(=O)c3ccco3)CC2)c2noc3c2c1C(=O)c1ccccc1-3	-	-
Cc1cccc(N2CCN([C@H]3CS(=O)(=O)C[C@@H]3S(=O)(=O)c3ccc(F)cc3)CC2)c1C	-	-
COc1ccc(CCn2c(C)c3c(C)nn4cc(C)cc4c3c2C)cc1OC	-	15
O=c1nc(/C=C/c2ccc(O)c(O)c2)oc2ccccc12	-	18.2
Cc1c(C(=O)NCCCN2CCOCC2)sc2nc3n(c(=O)c12)CCCCC3	.	-
N.N.O=C(O)C1(C(=O)O)CCC1.[Pt+2]	+	.
CN1CCN(CCCNC(=O)c2cc3sccc3n2C)CC1	-	-
O=C(O)c1ccc(N2Cc3cc(Cl)ccc3OCC2=O)cc1	-	-
COC(=O)C1=C(C(=O)OC)SC(=C2C(=S)C(C)(C)Nc3ccc(OC)cc32)S1	-	-
CCOC(=O)N1CCC2(CC1)OC(=O)C(C)=C2C(=O)NCCC(C)C	.	-
O=C(NCCCN1CCc2ccccc2C1)Nc1ccc(Br)cc1	9.2	-
O=C(O)c1ccccc1Sc1cc(C(=O)O)c(Sc2ccccc2C(=O)O)cc1C(=O)O	14.6	.
Cc1ccc(S(=O)(=O)Nc2cc(Sc3nc4ccccc4[nH]3)c(O)c3ccccc23)cc1	18	.
Cc1cccc(CSc2nc3c(c(=O)[nH]2)C(c2ccc(O)c(O)c2)CC(=O)N3)c1 (configuration not stated)	-	12.4
Cc1ccc(-c2cc3c4c(C)n(C5CCCCC5)c(C)c4c(C)nn3c2)o1	-	16.6
SMILES	CDC25B CDK2 inh	HIV TAR-Tat
CCOC(=O)CN1CSC2=C(C#N)C(c3ccc(Cl)cc3)CC(=O)N2C1 (configuration not stated)	3.8	-
O=C(CCCc1nc(-c2ccco2)no1)Nc1ccncc1	-	4.22
O=C(Nc1nn2c(-c3ccccc3)nnc2s1)c1ccco1	-	16.9
CCC[B-]1(CCC)OC(Nc2ccc3ccccc3c2)=Nc2scc[n+]21	4.2	.
COc1cc(-c2nc(-c3ccccc3)c(-c3cccs3)[nH]2)cc(OC)c1O	-	.
Cc1cc2c3c([nH]c2cc1S(=O)(=O)Nc1ccccc1)CCCC3=O	.	-
Cc1nc2scc(C)n2c(=O)c1S(=O)(=O)N1CCCc2ccccc21	-	-
O=C(CN1C(=O)C2(OCCO2)c2ccccc21)c1ccc(C(F)(F)F)cc1	-	.
Nc1ccc(-c2nc3ccccc3s2)c(Cl)c1	-	-
CCC1CN(S(=O)(=O)c2ccc3c(c2)N(CC(=O)OC)C(=O)CS3)c2cc(Cl)ccc2O1 (configuration not stated)	.	-
O=C(CSc1nc2ccccc2c(=O)[nH]1)N1CCc2ccccc21	.	14.4
O=C1Nc2ccc(S(=O)(=O)NCc3ccccc3)cc2C1=O	.	6.2
CCOc1ccc(N2CSC3=C(C#N)C(c4ccc(C)o4)CC(=O)N3C2)cc1 (configuration not stated)	3.39	-
COc1cccc(C2CC(=O)N3CN(c4ccc(OC)cc4OC)CSC3=C2C#N)c1 (configuration not stated)	5.9	-
NCCc1nnc(SCc2ccc(Br)cc2)o1	-	-
Cc1ccc(C2CC(=O)N3CN(C4CCCC4)CSC3=C2C#N)cc1 (configuration not stated)	-	-
COc1ccc(-c2noc(CC3CCCCC3)n2)cc1OC	16	-
O=C(NCCCN1CCOCC1)c1cc2c(s1)-c1ccsc1CC2	.	-
CCC(C)Cn1c(C)c2c(=O)n(-c3nc4ccccc4s3)[nH]c2cc1=O (configuration not stated)	-	-
CCCN(CCC)C(=O)Nc1cn(CC(C)C)c(=O)c2ccccc12	.	-
COC(=O)COc1ccc2c3c(c(=O)oc2c1)CCCC3	-	.
O=C(NCCCN1CCN(c2ccccc2)CC1)Nc1ccc(F)cc1F	-	-
Cc1ccc(NC(=O)Nc2cccnc2)cc1Cl	-	.
CCOC(=O)C(C)Sc1nnc(CSc2nc(C)cc(C)n2)n1-c1ccc(Cl)cc1 (configuration not stated)	-	-
